# Rows were chosen to be rich in hits. Some 12% of all compounds tested hit in one or more screens of this group.
# KCC2 mod: modulators of human KCC2 chloride dependent transport; Q9H2X9; KCC2 cells, thallium flux FluoZin-2 fluorescence; B-score of Tl+ flux slope (higher = more flux/activation; lower = inhibition) at 10 µM; hit rate 2.2% among 190,000; AID 1456;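 active means thallium flux slope and its plate-corrected score both differing from the plate sample mean at a set confidence after two filtering rounds, in either direction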;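 further: slope of fluorescence scaled to starting intensity during 10 to 20 s after thallium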
# Lmaj promast: reduces viability of Leishmania major promastigotes | hit rate 9% among 200,000 | resazurin fluorescence viability | inhibition, % at 10 µM; in the data active means inhibition above about 50%;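 further: promastigotes grown with compound for 44 hours at 28 °C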
# ROMK primary: human ROMK K+ channel modulation, primary screen; P48048; Tet-inducible ROMK, thallium flux fluorescence; actives lie on both sides; B-score at 10 µM; hit rate 2% among 130,000;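 active means signal ratio slope over the read window, or its plate-corrected B-score, at least 3 SD from the plate mean, either direction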;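 further: B-score of the F/F0 ratio slope over 7 to 12 s after thallium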
# Target sequence (P48048 whole entry, looked up): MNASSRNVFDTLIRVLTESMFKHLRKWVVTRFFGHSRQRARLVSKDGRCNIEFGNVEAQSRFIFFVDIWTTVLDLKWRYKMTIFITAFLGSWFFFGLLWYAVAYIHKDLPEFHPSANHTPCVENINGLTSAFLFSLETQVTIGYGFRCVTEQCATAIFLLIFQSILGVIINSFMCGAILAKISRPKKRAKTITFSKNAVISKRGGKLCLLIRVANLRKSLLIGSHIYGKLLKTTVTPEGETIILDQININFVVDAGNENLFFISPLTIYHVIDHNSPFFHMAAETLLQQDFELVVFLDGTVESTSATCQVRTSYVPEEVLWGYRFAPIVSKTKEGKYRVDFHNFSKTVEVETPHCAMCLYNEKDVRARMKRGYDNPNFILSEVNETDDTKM
# Insulin prom up: MIN6 insulin promoter up-regulation | MIN6 insulin promoter-GFP reporter, high-content imaging; stronger effect = higher value | z-score at 5 µM | hit rate 0.3% among 190,000 | AID 1625;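 active means z-score above 3 at 5 µM with at least 500 cells counted in the well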
# Insulin prom inh: TRM-6 insulin promoter activity inhibition; AID 1273; hit rate 0.9% among 130,000; TRM-6 cells (human fetal islet line), insulin promoter-eGFP reporter, imaging; reporter expression induced with tamoxifen; inhibition, % at 2 µM;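 active means inhibition above the mean plus 3 SD, with well images judged a real hit on visual review, cut at about 60% in these data, passing the limit was not always enough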
# WT yeast gro inh: growth inhibition of WT yeast, mitochondrial fusion screen; mitochondrial fusion phenotypic screen, WT strain; inhibition, % at 10 µM; hit rate 2.1% among 190,000; AID 1362; in the data active means inhibition above about 58%; tested in S. cerevisiae
# Starred values were filed as active, the others as inactive; . = no result shown.
SMILES,KCC2 mod,Lmaj promast,ROMK primary,Insulin prom up,Insulin prom inh,WT yeast gro inh
Brc1ccc(-c2nnc3sc(CNC4CCCC4)cn23)cc1,-0.089,91*,-0.63,0.81,37,16
CCc1cccc(C)c1NC(=S)N(CCN(C)C)Cc1cccs1,0.35,6,-0.88,0.07,-13,-7
Cn1c(=O)[nH]c(=O)c2c1nc(N1CCNCC1)n2Cc1cccc2ccccc12,-1.8,83*,.,-1.1,18,-7
CCOc1ccc(C(=O)Nc2cccc(-c3nc4ccccc4[nH]3)c2C)cc1[N+](=O)[O-],-0.71,51*,0.071,-0.34,16,-6
Cc1ccc(CCSc2ccc(C(C)C)cc2)cn1,-2.3,-2,.,0.25,19,74*
CCc1ccc(NC(=O)CSc2nnc(-c3cccs3)n2CC)cc1,.,1,-0.24,0.79,-7,5
Cn1c(SCC(=O)c2c(N)n(C)c(=O)n(C)c2=O)nnc1-c1ccccc1,0.54,66*,0.98,1.2,19,-7
COc1ccc(NS(=O)(=O)c2ccc(NC(=O)c3ccc(N(C)S(C)(=O)=O)cc3)cc2)c(OC)c1,0.6,54*,.,-0.62,21,-6
CCOC(=O)c1cn(Cc2cccc(Cl)c2)c2cc(C)nn2c1=O,.,.,.,0.62,.,.
N#CCCN(C(=O)COC(=O)c1ccc(CNS(=O)(=O)c2ccc(F)c(Cl)c2)cc1)c1ccc(F)cc1,-1,97*,0.64,0.63,8,-11
O=C(c1ccc(-c2nnc(-c3ccccc3)o2)cc1)N1CCCCCC1,.,5,-0.057,-0.06,-7,65*
COc1ccc(CN2CCN(CCc3ccccc3)C(CCO)C2)c(O)c1 (centres undefined),0.55,87*,-0.19,0.41,.,-7
O=C(c1ccc(S(=O)(=O)N2CCCCC2)cc1)N1CCN(Cc2ccc3c(c2)OCO3)CC1,.,98*,-0.34,-0.5,.,-12
COc1ccc(Oc2nc3c(C)cccn3c(=O)c2/C=C(\C#N)C(N)=O)cc1,-0.35,.,.,-0.45,.,.
O=C(CSc1ncn[nH]1)Nc1ccccc1-c1ccccc1,-0.0064,-3,.,0.74,51,-1
CCN(c1ccc(OCC(=O)OCC(=O)Nc2ccc(F)c(F)c2F)cc1)S(=O)(=O)c1ccccc1,-0.38,47,0.65,0.71,-3,20
O=C(/C=C/c1ccccc1)NCCN1CCOCC1,0.66,63*,-0.15,0.85,-59,-9
Cc1cc(C)c2cc3c(N)c(C(=O)Nc4c(C)[nH]c(=O)[nH]c4=O)sc3nc2c1,-1.6,-3,.,0.56,34,3
O=[N+]([O-])c1cccc(-c2cc3cccc[n+]3cc2-c2cccc([N+](=O)[O-])c2)c1,0.17,0,-0.45,-0.28,-33,17
CCOc1ccc(NC(=O)c2ccccc2NS(=O)(=O)c2ccc(F)cc2)c([N+](=O)[O-])c1,-1.7,71*,-1.4,.,-16,5
O=C(CSCCO)Nc1cccc([N+](=O)[O-])c1,0.068,65*,1.4,-0.24,-5,1
CN(/N=C/c1cccnc1)c1cnc2ccccc2n1,-1.6,9,-0.32,-1.7,78*,-3
CC(C)SC1=NC(C)(C)C=C(/C=C/c2ccc(Cl)cc2Cl)N1,-0.042,95*,-0.59,3.6*,-61,77*
CC(C)NC(=S)NC(=O)c1ccc(Cl)cc1Cl,29*,0,.,-0.27,.,11
Cc1c(C(=O)Nc2cccc(Cl)c2)c2ccccn2c1CCc1ccncc1,-0.15,75*,.,0.12,.,18
SMILES,KCC2 mod,Lmaj promast,ROMK primary,Insulin prom up,Insulin prom inh,WT yeast gro inh
O=C(NNc1c2ccccc2nc2ccccc12)C(O)c1ccccc1 (centres undefined),-0.4,.,.,0.63,.,.
Cc1ccc(C)c(S(=O)(=O)N2CCCOC2CNC(=O)C(=O)NCc2ccncc2)c1 (centres undefined),0.77,-4,-0.018,-0.15,.,-5
COc1cccc(NC(=O)CSc2nc3ccccc3cc2Cc2ccccc2)c1,.,31,.,-0.17,-29,12
COc1ccc(NC(=O)COC(=O)c2c3c(nc4ccccc24)CCCC3)cc1Cl,0.089,23,-0.98,-1.2,38,63*
Cc1ccc(NC(=S)N(Cc2cccs2)Cc2cc3cccc(C)c3[nH]c2=O)cc1,0.57,92*,0.97,-1.3,-47,19
O=C(CSc1nc2ccc(Cl)cc2[nH]1)NC1CCCc2ccccc21 (centres undefined),2,9,-0.36,-0.85,-93,11
CS(=O)(=O)N1CCN(c2ccccc2NC(=O)c2ccc([N+](=O)[O-])o2)CC1,-0.32,100*,-0.33,0.81,.,1
Cc1cc(=O)oc2cc(OCC3CC(c4ccc(Cl)cc4)=NO3)ccc12 (centres undefined),.,1,.,-0.14,-62,65*
CCc1ccc(S(=O)(=O)NCCc2csc(-c3cccnc3)n2)s1,-1.2,10,.,-0.31,.,-11
CC(C)OCCCNC(=O)Cc1ccc(Br)cc1,0.18,-3,0.083,-0.21,41,9
Cc1ccc(NC(=O)c2ccc([N+](=O)[O-])o2)c(C)c1,0.076,94*,0.033,-0.56,-47,11
Cc1ccccc1N/N=C1\CCCNC1=O,-0.15,-7,.,0.8,0,-4
OCCN1CCN(c2nc(N3CCCCC3)nc(N3CCCCC3)n2)CC1,0.58,12,-0.66,-0.29,.,19
CC(=O)c1ccc(N2CCN(C(=O)c3ccco3)C(C)C2)c(F)c1 (centres undefined),1.4,64*,-0.19,-0.25,-438,6
CC(C)Sc1nc2ccccc2[nH]1,0.046,5,-0.0043,-0.61,78*,5
O=C(NCC1(N2CCCCC2)CCCCC1)c1ccc(S(=O)(=O)N2CCCC2)cc1,1.5,.,.,-0.36,.,.
COc1c(OC)c(O)c2c(=O)c(O)c(-c3ccccc3)oc2c1OC,52*,-17,.,1.4,.,2
Cc1ccc(S(=O)(=O)Nc2ccc(N=Nc3ccc(O)cc3)cc2)cc1,0.019,-1,2.5,-0.1,30,71*
COc1cccc(OC)c1OCCNCCO,0.87,11,.,0.45,-19,-10
NS(=O)(=O)c1ccc(Nc2ncccc2[N+](=O)[O-])cc1,-0.24,75*,0.24,.,-19,9
COCCCNCCOCCOc1ccc(Cl)cc1C(C)(C)C,0.12,100*,-4,-0.59,-55,49
CCN(CC)C(=O)C(=O)Nc1ccc(Oc2ccccc2)cc1,-1.1,-6,-0.35,.,38,-1
CCN(CC)CCCNC(=O)c1ccc2c(Cl)c3c(nc2c1)CCCC3,0.78,83*,.,-0.11,-36,-15
CC(NCc1ccc2c(c1)OCO2)C(=O)N1CCc2ccccc21 (centres undefined),0.6,-5,.,-0.22,3,-5
O=C(CCC(=O)OCc1ccc(Br)cc1)Nc1ccccc1,-1.4,13,-0.0098,0.06,-18,0
CC1CCN(S(=O)(=O)Cc2ccccc2Cl)CC1,.,11,0.28,1.1,14,-2
O=C(Cn1nnc2ccccc21)OCC(=O)c1ccc(Cl)c(Cl)c1,0.77,-17,0.07,.,-62,2
